Source: PubChem BioAssay (NCI)
About 79,000 compounds went through this panel and 15% of them were active in at least one assay; those are over-represented in the sample as a whole. Calls of active or inactive are those of the source. Cut-off read from the data, not from the text of the source: active = growth inhibition above about 70%; inactive = the rest.

Assays:
[1] = NCI Yeast Anticancer Drug Screen. Data for the rad52 strain (AID 147);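 note: 0% = growth of vehicle-treated control cultures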; settings: S. cerevisiae rad52 mutant growth inhibition, stronger effect = higher value
Procedure, shortened: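 Inhibition of yeast growth, referenced to vehicle controls, was the measured output for a strain with defective DNA damage repair.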

[2] = NCI Yeast Anticancer Drug Screen. Data for the wt1 strain (AID 149);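 note: 0% = growth of vehicle-treated wt1 cultures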; settings: S. cerevisiae wt1 strain (SPY 50644) growth inhibition, stronger effect = higher value
Procedure, shortened: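 wt1 yeast, compound-treated; % growth inhibition vs vehicle control.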

[3] = NCI Yeast Anticancer Drug Screen. Data for the rad50EPP+ strain (AID 151);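 note: 0% = growth of vehicle-treated control cultures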; settings: S. cerevisiae rad50 mutant strain, stronger effect = higher value
Procedure, shortened: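 Genetically defined yeast (rad50EPP+, DNA damage repair alteration) is grown with compound, and inhibition of growth is expressed relative to vehicle-treated controls.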

[4] = NCI Yeast Anticancer Drug Screen. Data for the mgt1 strain (AID 153); settings: S. cerevisiae mgt1 mutant growth inhibition, stronger effect = higher value
Procedure, shortened: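 In the mgt1 strain, test compounds were added and growth inhibition was determined relative to vehicle-treated controls.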

[5] = NCI Yeast Anticancer Drug Screen. Data for the rad50 strain (AID 155);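 note: 0% = growth of vehicle-only cultures of the same strain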; settings: S. cerevisiae rad50 strain growth inhibition, stronger effect = higher value
Procedure, shortened: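 Genetically altered yeast (DNA repair pathway); compound treatment; growth inhibition vs vehicle ctrl.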

[6] = NCI Yeast Anticancer Drug Screen. Data for the mec2-1 strain (AID 157); settings: S. cerevisiae mec2-1 strain, stronger effect = higher value
Procedure, shortened: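 Each compound was tested on mec2-1 yeast, a strain altered in DNA damage repair or cell cycle control. Growth inhibition is reported relative to vehicle.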

[7] = NCI Yeast Anticancer Drug Screen. Data for the rad14 strain (AID 159);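 note: 0% = growth of vehicle-treated control cultures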; settings: S. cerevisiae rad14 strain growth inhibition, stronger effect = higher value
Procedure, shortened: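 Test compounds were applied to a repair-deficient yeast strain. Its growth was then compared with that of cultures given vehicle alone, and inhibition was expressed relative to those controls.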

[8] = NCI Yeast Anticancer Drug Screen. Data for the CLN2oe strain (AID 163);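 note: 0% = growth of vehicle-only control cultures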; settings: S. cerevisiae CLN2oe strain, stronger effect = higher value
Procedure, shortened: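 First, the altered yeast strain was treated with each compound; second, its growth was measured; finally, inhibition was derived by comparison with vehicle controls.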

[9] = NCI Yeast Anticancer Drug Screen. Data for the cln2 rad14 strain (AID 165);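 note: 0% = growth equal to vehicle treated cultures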; settings: S. cerevisiae cln2 rad14 strain, stronger effect = higher value
Procedure, shortened: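 Test compounds were added to cln2 rad14 yeast cultures; inhibition of growth was then determined by comparison with vehicle treatment.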

[10] = NCI Yeast Anticancer Drug Screen. Data for the bub3 strain (AID 167); settings: S. cerevisiae bub3 mutant strain, stronger effect = higher value
Procedure, shortened: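 Yeast carrying a defined mutation is treated with each compound, and growth is compared with that of vehicle-exposed cells to give inhibition.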

[11] = NCI Yeast Anticancer Drug Screen. Data for the wt2 strain (AID 169);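 note: 0% = growth of vehicle-treated yeast cultures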; settings: S. cerevisiae wt2 strain growth inhibition, stronger effect = higher value
Procedure, shortened: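 The panel's yeast strains carry defined changes in DNA repair or cell cycle genes. Each strain is grown with compound, and growth loss is scored relative to vehicle.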

[12] = NCI Yeast Anticancer Drug Screen. Data for the mlh1 strain (AID 171);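 note: 0% = growth of vehicle-treated control cultures of the same strain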; settings: S. cerevisiae mlh1 strain growth inhibition, stronger effect = higher value
Procedure, shortened: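 Inhibition values reflect reduced yeast growth in the presence of compound, referenced to vehicle controls, using a strain chosen for its alteration in DNA repair or cell cycle control.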

[13] = NCI Yeast Anticancer Drug Screen. Data for the sgs1 strain (AID 173);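 note: 0% = growth of vehicle-only control cultures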; settings: S. cerevisiae sgs1 mutant, stronger effect = higher value
Procedure, shortened: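 Vehicle-treated cultures served as reference for growth inhibition of a yeast strain altered in DNA damage repair or cell cycle control after compound exposure.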

[14] = NCI Yeast Anticancer Drug Screen. Data for the mlh1 rad18 strain (AID 175); settings: S. cerevisiae mlh1 rad18 strain growth inhibition, stronger effect = higher value
Procedure, shortened: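 Inhibition values reflect reduced growth of mutant yeast versus vehicle-treated controls following compound exposure; the mutations affect DNA damage repair.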

[15] = NCI Yeast Anticancer Drug Screen. Data for the rad18 strain (AID 177); settings: S. cerevisiae rad18 mutant growth inhibition, stronger effect = higher value
Procedure, shortened: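 Steps: expose repair-mutant yeast to compound; measure growth; express as inhibition relative to vehicle control.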

[16] = at 5.0 µM (retest, dose inferred, filed as 0.5)
[17] = at 50.0 µM (retest, dose inferred, filed as 5.0)

Measured: growth inhibition

O=C1CSC(/C=C/c2ccccc2)N1c1ccc(-c2ccc(-n3c(-c4ccccc4)nc4ccccc4c3=O)cc2)cc1 (stereo not given)
inactive: [1]; at 1.2 µM -2% | [1]; at 3.7 µM 1% | [1]; at 11.0 µM 4% | [1]; at 33.0 µM 15% | [1]; at 100.0 µM 61% | [2]; at 1.2 µM -2% | [2]; at 3.7 µM -2% | [2]; at 11.0 µM -3% | [2]; at 33.0 µM -6% | [2]; at 100.0 µM 14% | [3]; at 1.2 µM 2% | [3]; at 3.7 µM 10% | [3]; at 11.0 µM 19% | [3]; at 33.0 µM 28% | [3]; at 100.0 µM 29% | [4]; at 1.2 µM -2% | [4]; at 3.7 µM -2% | [4]; at 11.0 µM -4% | [4]; at 33.0 µM 19% | [5]; at 1.2 µM -1% | [5]; at 3.7 µM 3% | [5]; [16] -9% | [5]; at 11.0 µM 5% | [5]; at 33.0 µM 22% | [5]; at 100.0 µM 58% | [6]; at 1.2 µM -1% | [6]; at 3.7 µM 0% | [6]; [16] 0% | [6]; at 11.0 µM 1% | [6]; at 33.0 µM 7% | [6]; [17] 45% | [6]; at 50.0 µM 42.5% | [6]; at 100.0 µM 67% | [7]; at 1.2 µM 1% | [7]; at 3.7 µM 2% | [7]; at 11.0 µM 9% | [7]; at 33.0 µM 31% | [8]; at 1.2 µM 2% | [8]; at 3.7 µM -1% | [8]; at 11.0 µM -6% | [8]; at 33.0 µM -9% | [8]; at 100.0 µM 22% | [9]; [16] 9% | [9]; [17] 42% | [9]; at 50.0 µM 32.5% | [10]; at 1.2 µM 4% | [10]; at 3.7 µM 12% | [10]; [16] -6% | [10]; at 11.0 µM 22% | [10]; at 33.0 µM 35% | [10]; [17] 65% | [11]; at 1.2 µM -3% | [11]; at 3.7 µM -3% | [11]; at 11.0 µM -4% | [11]; at 33.0 µM 5% | [11]; at 100.0 µM 62% | [12]; at 1.2 µM -2% | [12]; at 3.7 µM -1% | [12]; at 11.0 µM -2% | [12]; at 33.0 µM 18% | [13]; at 1.2 µM -2% | [13]; at 3.7 µM -2% | [13]; at 11.0 µM 0% | [13]; at 33.0 µM 17% | [13]; at 100.0 µM 61% | [14]; [16] -6% | [15]; at 1.2 µM -3% | [15]; at 3.7 µM 1% | [15]; at 11.0 µM 5% | [15]; at 33.0 µM 13% | [15]; at 100.0 µM 46%
active: [4]; at 100.0 µM 81% | [5]; [17] 78% | [5]; at 50.0 µM 75.5% | [7]; at 100.0 µM 79% | [10]; at 50.0 µM 75% | [10]; at 100.0 µM 79% | [12]; at 100.0 µM 77% | [14]; [17] 91% | [14]; at 50.0 µM 84.3%
